# Results filed as inconclusive are left out. Where a call stands in place of a potency, no number is given. Calls of active or inactive are those of the source. Unless noted, calls come from the whole dose curve; as a rule, active = well fitted curve in the direction sought with a large enough effect; inconclusive = small, poorly fitted or top-dose-only effect, or another doubt; inactive = no such curve, though single readings can be large; an effect the other way counts as inactive or inconclusive.
# Experiments:
# [1] = Quantitative High-Throughput drug screen in 47 multiple myeloma cell lines against the NCATS MIPE library collection: KMS28BM_JCRB cell viability assay (AID 1919874); note: nearly all actives have a fitted effect of over 35% in size; note: potency is the fitted concentration of half-maximal effect
# Outline: (§1)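 ATP-based CellTiter-Glo luminescence after 48 h drug exposure (37 °C, 5% CO2) of 500 myeloma cells per well. DMSO-only wells set 100% viability, media-only wells 0%; MIPE 4.0 library added by pin tool.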
# [2] = qHTS drug screen for cell cycle checkpoint inhibitors in PARPi-resistant BRCA-mutant ovarian cancer cell lines. (AID 1963452; calls by dose curve); conditions: PEO1/OlaR viability, CellTiter-Glo luminescence, 96 h, stronger effect = lower value
# Outline: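 PEO1, PEO4 and PEO1/OlaR ovarian cancer cells, 600 per well, exposed 96 h at 37C to a dilution series. Viability read by CellTiter-Glo luminescence, normalized to DMSO and empty wells; activity summarized as Z-AUC.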
# [3] = qHTS for identification of novel therapeutic agents for treatment of microphthalmiaassociated transcription factor (MiT) renal cell carcinoma (RCC) (AID 1963991); conditions: CellTiter-Glo, 48 h, stronger effect = lower value
# Outline: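 UOK109/UOK124/UOK145 (TFE3 fusions, three partners); 500 cells/well; MIPE v4.0, 1912 cpds, 11 conc.; 48 h, 37 C; CellTiter-Glo, 15 min RT; lum. Norm.: DMSO 100%, empty 0%.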
# [4] = Quantitative High-Throughput drug screen in 47 multiple myeloma cell lines against the NCATS MIPE library collection: KMS11_JCRBsus cell viability assay (AID 1919873); note: nearly all actives have a fitted effect of over 50% in size; note: potency is the fitted concentration of half-maximal effect
# Outline: as §1
# [5] = KB-8-5-11 P-gp reporter qHTS against the NCATS DSHEA and TCM libraries (AID 1919977)
# Outline: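 P-gp-overexpressing KB-8-5-11 cells (500/well) were plated in colchicine-free DMEM with 10% FBS, attached ~4 h, then exposed to substance titrations for ~72 h at 37C. Viability was read by CellTiter-Glo luminescence.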
# [6] = qHTS profiling for inhibitors of Plasmodium falciparum proliferation (AID 504749); note: potency is the fitted concentration of half-maximal effect; for all read-outs here: nearly all actives have a fitted effect of over 60% in size; conditions: P. falciparum in erythrocytes, SYBR Green DNA, 72 h; for activity, negative = inhibition: at 28.7 µM (top of the series)
# Outline: (§2)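 SYBR Green fluorescence of parasite DNA, read after lysis and overnight dark incubation, measured growth over 72 h in erythrocyte culture at 0.3% parasitemia and 2.5% hematocrit. Data normalised to DMSO and 0.29 uM artemisinin, with plate-drift correction.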
# 3D7 = assay: as above; conditions: P. falciparum in erythrocytes, SYBR Green DNA, 72 h; series mostly up to 28.7 µM
# Outline: as §2
# 7G8 = assay: as above; conditions: P. falciparum in erythrocytes, SYBR Green DNA, 72 h; series mostly up to 28.7 µM
# Outline: as §2
# AA1029 = assay: as above; conditions: P. falciparum in erythrocytes, SYBR Green DNA, 72 h; series mostly up to 28.7 µM
# Outline: as §2
# AS120 = assay: as above; conditions: P. falciparum in erythrocytes, SYBR Green DNA, 72 h; series mostly up to 28.7 µM
# Outline: as §2
# ATS189 = assay: as above; conditions: P. falciparum in erythrocytes, SYBR Green DNA, 72 h; series mostly up to 28.7 µM
# Outline: as §2
# ATS95 = assay: as above; conditions: P. falciparum in erythrocytes, SYBR Green DNA, 72 h; series mostly up to 28.7 µM
# Outline: as §2
# C2A = assay: as above; conditions: P. falciparum in erythrocytes, SYBR Green DNA, 72 h; series mostly up to 28.7 µM
# Outline: as §2
# CP185 = assay: as above; conditions: P. falciparum in erythrocytes, SYBR Green DNA, 72 h; series mostly up to 28.7 µM
# Outline: as §2
# CP191 = assay: as above; conditions: P. falciparum in erythrocytes, SYBR Green DNA, 72 h; series mostly up to 28.7 µM
# Outline: as §2
# CP192 = assay: as above; conditions: P. falciparum in erythrocytes, SYBR Green DNA, 72 h; series mostly up to 28.7 µM
# Outline: as §2
# CP194 = assay: as above; conditions: P. falciparum in erythrocytes, SYBR Green DNA, 72 h; series mostly up to 28.7 µM
# Outline: as §2
# CP201 = assay: as above; conditions: P. falciparum in erythrocytes, SYBR Green DNA, 72 h; series mostly up to 28.7 µM
# Outline: as §2
# CP211 = assay: as above; conditions: P. falciparum in erythrocytes, SYBR Green DNA, 72 h; series mostly up to 28.7 µM
# Outline: as §2
# CP215 = assay: as above; conditions: P. falciparum in erythrocytes, SYBR Green DNA, 72 h; series mostly up to 28.7 µM
# Outline: as §2
# [7] = measured here: PEO1 parental Z-AUC
# [8] = TFE3-RCC UOK109 viability, measured here: UOK109 Z-AUC
# [9] = TFE3-RCC viability, measured here: UOK124 Z-AUC
# [10] = TFE3-RCC viability, measured here: UOK145 Z-AUC
smiles,measurement,setting,value
C[C@]12Cc3cn[nH]c3C[C@@H]1CC[C@@H]1[C@H]2CC[C@@]2(C)[C@H]1CC[C@]2(C)O,Potency,[1],inactive
O=C(N[C@H]1CN2CCC1CC2)c1ccc(Cl)cc1,Potency,[1],inactive
same,Z-AUC,[2],-0.714 (inactive)
same,Z-AUC,[2]; [7],0.355
same,Z-AUC,[2]; measured here: PEO4 Z-AUC,-0.659
C#C[C@]1(O)C=C[C@@H]2[C@@H]3CCC4=CC(=O)CC[C@@H]4[C@H]3CC[C@@]21CC,Potency,[1],inactive
same,z-score,[3]; [8],1.02
same,z-score,[3]; [9],0.666
same,z-score,[3]; [10],-1.42
COc1ccc(C(=O)c2c(C)n(CCN3CCOCC3)c3cc(I)ccc23)cc1,Potency,[4],23.5 µM (active)
same,Z-AUC,[2],-0.298 (inactive)
same,Z-AUC,[2]; [7],-0.515
same,Z-AUC,[2]; measured here: PEO4 Z-AUC,-0.461
O=C(O)c1ccccc1O,outcome,[5],inactive
CC1=C(C/C=C(\C)CCC[C@H](C)CCC[C@H](C)CCCC(C)C)C(=O)c2ccccc2C1=O,outcome,[5],inactive
Cc1ccccc1-n1c(Cn2cnc3c(N)ncnc32)nc2cccc(C)c2c1=O,Potency,[1],0.372 µM (active)
same,Z-AUC,[2],-0.47 (inactive)
same,Z-AUC,[2]; [7],0.542
same,Z-AUC,[2]; measured here: PEO4 Z-AUC,0.532
CC(=CCCC1=CCC(C2=CC(=O)OC2O)OC1O)CCC1=C(C)CCCC1(C)C (stereo not drawn),Potency,[1],2.64 µM (active)
same,z-score,[3]; [8],0.667
same,z-score,[3]; [9],0.534
same,z-score,[3]; [10],-0.0671
CCOC(=O)c1cncn1[C@H](C)c1ccccc1,Potency,[1],inactive
same,z-score,[3]; [8],1.85
same,z-score,[3]; [9],0.442
same,z-score,[3]; [10],0.512
c1ccc2c(CN3CCNCC3)cccc2c1,Potency,[4],inactive
same,Z-AUC,[2],-0.771 (inactive)
same,Z-AUC,[2]; [7],-0.119
same,Z-AUC,[2]; measured here: PEO4 Z-AUC,-0.706
same,z-score,[3]; [8],0.545
same,z-score,[3]; [9],0.291
same,z-score,[3]; [10],0.833
O=C(O)C(Cl)Cl,"activity, negative = inhibition",[6]; parasite line A,7.93% (inactive)
same,"activity, negative = inhibition",[6]; parasite line B,-3.72% (inactive)
same,Potency,3D7,inactive
same,Potency,7G8,inactive
same,Potency,AA1029,inactive
same,Potency,AS120,inactive
same,Potency,ATS189,inactive
same,Potency,ATS95,inactive
same,Potency,C2A,inactive
same,Potency,CP185,inactive
same,Potency,CP191,inactive
same,Potency,CP192,inactive
same,Potency,CP194,inactive
same,outcome,CP201,inactive
same,Potency,CP211,inactive
same,Potency,CP215,inactive
CC(C)NC(C)Cc1ccc(I)cc1 (stereo not drawn),"activity, negative = inhibition",[6]; parasite line A,11.4% (inactive)
same,"activity, negative = inhibition",[6]; parasite line B,-12.4% (inactive)
same,Potency,3D7,inactive
same,Potency,7G8,10 µM (active)
same,Potency,AA1029,inactive
same,Potency,AS120,inactive
same,Potency,ATS189,inactive
same,Potency,ATS95,inactive
same,Potency,C2A,inactive
same,Potency,CP185,inactive
same,Potency,CP191,inactive
same,Potency,CP192,inactive
same,Potency,CP194,inactive
same,outcome,CP201,inactive
same,Potency,CP211,inactive
O=C(N[C@@H](COc1ccc2[nH]c(=O)[nH]c2c1)c1ccccc1)c1cccn(Cc2ccc(F)c(F)c2)c1=O,Z-AUC,[2],-0.315 (inactive)
same,Z-AUC,[2]; [7],0.00624
same,Z-AUC,[2]; measured here: PEO4 Z-AUC,0.64
COC1=C[C@@H]2[C@@H]3Cc4ccc(OC)c(O)c4[C@]2(CCN3C)CC1=O,Z-AUC,[2],0.716 (inactive)
same,Z-AUC,[2]; [7],0.742
same,Z-AUC,[2]; measured here: PEO4 Z-AUC,0.886
C[C@]12CCC(=O)C(O)=C1CC[C@@H]1[C@H]3CCC(=O)[C@@]3(C)CC[C@@H]12,Potency,3D7,inactive
same,Potency,7G8,inactive
same,Potency,AS120,inactive
same,Potency,CP191,inactive
same,Potency,CP192,inactive
same,Potency,CP194,inactive
same,outcome,CP201,inactive
same,Potency,CP211,inactive
same,Potency,CP215,inactive
O=[N+]([O-])c1ccc([As](=O)(O)O)cc1,Potency,[6]; parasite line A,6.31 µM (active)
same,Potency,[6]; parasite line B,6.31 µM (active)
same,Potency,3D7,10 µM (active)
same,Potency,7G8,3.55 µM (active)
same,Potency,AA1029,3.98 µM (active)
same,Potency,AS120,7.94 µM (active)
same,Potency,ATS189,7.08 µM (active)
same,Potency,ATS95,11.2 µM (active)
same,Potency,CP185,8.91 µM (active)
same,Potency,CP191,6.31 µM (active)
same,Potency,CP194,13.5 µM (active)
same,Potency,CP211,7.57 µM (active)
same,Potency,CP215,7.57 µM (active)
CCCN1CCC[C@H](c2cccc(O)c2)C1,"activity, negative = inhibition",[6]; parasite line A,8.52% (inactive)
same,"activity, negative = inhibition",[6]; parasite line B,-0.779% (inactive)
same,Potency,3D7,inactive
same,Potency,AA1029,inactive
same,Potency,AS120,inactive
same,Potency,ATS189,inactive
same,Potency,ATS95,inactive
same,Potency,C2A,inactive
same,Potency,CP185,inactive
same,Potency,CP191,inactive
same,Potency,CP192,inactive
same,Potency,CP194,inactive
same,outcome,CP201,inactive
same,Potency,CP211,inactive
same,Potency,CP215,inactive

# Reference: PubChem BioAssay (NCATS)
